Compound activity from PubChem.
ABCB6 inh 2: blocks the human ABCB6 transporter; AID 602162; K562-ABCB6 porphyrin accumulation, flow cytometry, 1 h; active compounds read low; actives 0.19% (n = 360,000); Q9NP58; fluorescence ratio to DMSO, % at 10 µM;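 active = fluorescence ratio to DMSO below 75%, the collection mean minus 3 SD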;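 also: signal is porphyrin accumulated inside mitochondria; lower ratio means ABCB6 inhibition with less porphyrin fluorescence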
Target sequence (Q9NP58 whole entry, looked up): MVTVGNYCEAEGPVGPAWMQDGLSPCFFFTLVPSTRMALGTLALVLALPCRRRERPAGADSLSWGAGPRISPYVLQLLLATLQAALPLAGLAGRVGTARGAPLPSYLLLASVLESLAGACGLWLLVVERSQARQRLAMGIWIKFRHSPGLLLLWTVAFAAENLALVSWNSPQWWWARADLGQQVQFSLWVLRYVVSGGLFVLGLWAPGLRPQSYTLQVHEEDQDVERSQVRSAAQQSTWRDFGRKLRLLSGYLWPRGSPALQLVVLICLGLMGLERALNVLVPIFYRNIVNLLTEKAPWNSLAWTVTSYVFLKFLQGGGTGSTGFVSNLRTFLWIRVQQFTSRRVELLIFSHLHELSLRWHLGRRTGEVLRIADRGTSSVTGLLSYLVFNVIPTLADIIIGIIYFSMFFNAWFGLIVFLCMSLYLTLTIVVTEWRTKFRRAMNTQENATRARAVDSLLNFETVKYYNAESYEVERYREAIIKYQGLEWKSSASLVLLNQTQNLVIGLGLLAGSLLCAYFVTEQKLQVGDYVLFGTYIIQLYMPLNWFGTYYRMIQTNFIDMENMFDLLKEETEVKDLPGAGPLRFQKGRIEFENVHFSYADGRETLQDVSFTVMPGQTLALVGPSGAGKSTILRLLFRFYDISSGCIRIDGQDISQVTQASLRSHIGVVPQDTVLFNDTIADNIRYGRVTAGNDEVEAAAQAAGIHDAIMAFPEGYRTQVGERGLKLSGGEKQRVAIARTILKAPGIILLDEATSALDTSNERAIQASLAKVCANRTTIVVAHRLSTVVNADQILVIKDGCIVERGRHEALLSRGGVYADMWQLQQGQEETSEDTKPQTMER
NRP1-CendR mod: modulators of CendR peptide binding to human neuropilin-1. FAM-RPARPAR peptide binding to NRP-1, fluorescence polarization. inhibition, % at 25 µM. actives 0.85% (n = 360,000). O14786;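 active = inhibition or corrected inhibition above about 18%, plus a signal ratio from 0.5 to 1.5, limit read from the data, passing the limit was not always enough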
INS-1E GSIS act: GLuc luminescence reporter in INS-1E cells, primary screen for activators of glucose-dependent secretion of insulin | INS-1E GLuc reporter insulin secretion, 2-3 h | activation, % at 16.6 µM | actives 0.61% (n = 370,000) | AID 743287;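 active = lowest replicate activation of at least 40%, so every replicate reaches that level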
iPSC survival up: increases survival of single human iPS cells. hiPSC single-cell survival, ATPlite luminescence; 100% = ROCK inhibitor wells, 0% = DMSO. survival enhancement, % at 20 µM. actives 0.044% (n = 360,000); in the data active = survival enhancement above about 18%;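 also: cells exposed to compounds for 16 hours before the ATP read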
ARNT-TACC3 inh: ARNT/TACC3 interaction disruption; Q9Y6A5; AlphaScreen His-ARNT PAS-B/GST-TACC3 binding, luminescence; TACC3 fragment carries E629A point mutation; inhibition, % at 9.99 µM; actives 0.66% (n = 390,000); AID 623870;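 active = mean inhibition of replicates at least 50% and at least half of replicates each reaching 50%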
Hits are given with their value; - = inactive; . = no result given; ! = repeats disagree. Hits are enriched below; roughly 1.8% of the tested compounds scored in any of these assays.

SMILES	ABCB6 inh 2	NRP1-CendR mod	INS-1E GSIS act	iPSC survival up	ARNT-TACC3 inh
O=C(Cn1ccc([N+](=O)[O-])n1)N1CCc2ccccc21	-	-	-	-	-
CCCNC(=O)N1C[C@H](C)[C@@H](OC)CN(C)C(=O)c2cc(NC(C)=O)ccc2OC[C@@H]1C	.	.	-	.	-
C[C@@H]1CN([C@@H](C)CO)C(=O)c2cc(NC(=O)CCCN(C)C)ccc2O[C@H]1CN(C)C(=O)Nc1cccc2ccccc12	.	.	-	.	-
Cc1ccc(-n2ncc3c(NNC(=O)c4ccco4)ncnc32)c(C)c1	-	-	-	-	-
O=C(CCN1CCN(C(c2ccccc2)c2ccccc2)CC1)N/N=C/c1ccc(O)cc1	-	-	-	-	-
O=C(/C=C/c1ccc2c(c1)OCO2)Nc1c(C(=O)O)[nH]c2ccccc12	-	-	-	-	-
CCCCc1[nH]c(=O)c(C#N)c2c1CCCC2	-	-	99	-	-
CNC[C@@H]1Oc2ccc(NC(=O)Nc3ccc(OC)cc3)cc2CC(=O)N([C@@H](C)CO)C[C@H]1C	.	.	-	.	-
CC1(C)C(CC(=O)O)CC1C(=O)O (centres undefined)	-	24	-	-	-
COc1ccccc1CCn1cnc(-c2ccccc2OC)c1CC(C)C	.	.	65.0	.	.
O=C1c2cccc(NCCNCCO)c2C(=O)c2cccc(NCCNCCO)c21	-	-	-	-	47
C=CCn1c(CNc2ccc(C)cc2)nnc1SCC(=O)N/N=C/c1ccc(O)cc1O	-	-	.	-	-
O=C(C[C@@H]1C=C[C@H](NC(=O)C2CC2)[C@H](CO)O1)NCc1ccccc1Cl	.	.	-	.	-
O=C(CN1CCCC1)Nc1cc(C(F)(F)F)ccc1Cl	-	-	-	-	-
CCn1nc(C(=O)Nc2nc(-c3ccccn3)cs2)c2ccccc2c1=O	-	-	-	-	-
CNc1nc(SCc2ccccc2)nc(N2CCOCC2)n1	-	-	50	-	-
O=C1COc2ccc(C(=O)COC(=O)CCc3ccc(S(=O)(=O)N4CCOCC4)cc3)cc2N1	-	35	.	-	-
COc1ccc(-c2cnc(N)nc2-c2ccc(OC)cc2)cc1	-	-	52	-	-
CCN(CC)c1nc2c(c(=O)[nH]c(=O)n2C)n1Cc1ccccc1	-	-	-	-	-
COc1ccc2c3c([nH]c2c1)[C@H](CO)N(C(=O)C1CCCCC1)CC31CN(Cc2nccs2)C1	.	.	-	.	.
Cc1ccccc1NC(=O)CN1C(=O)S/C(=C/c2cccnc2)C1=O	-	-	40	-	-
Cc1ccc(S(=O)(=O)N(C)C[C@H]2Oc3ccc(NS(C)(=O)=O)cc3C(=O)N([C@H](C)CO)C[C@@H]2C)cc1	.	.	-	.	-
Cc1ccc(C2(C)NC(=O)N(CC(=O)N(C)CC(=O)Nc3cccc(F)c3)C2=O)cc1 (centres undefined)	-	-	-	-	-
COc1cccc(CNS(=O)(=O)c2cc(CN3C(=O)c4cccnc4C3=O)ccc2OC)c1	-	-	-	-	50
Cc1nn(-c2ccccc2)c(N)c1Sc1ccc([N+](=O)[O-])cc1	-	44.5	-	-	-
SMILES	ABCB6 inh 2	NRP1-CendR mod	INS-1E GSIS act	iPSC survival up	ARNT-TACC3 inh
CC[C@H]1C/C=C\C[C@H](c2ccccc2)NC(=O)CCC(=O)N1	.	.	-	.	.
O=C1C(c2ccccc2)=[N+]([O-])c2ccccc21	-	30	-	-	-
CC(=O)Cn1c(=O)oc2ccccc21	-	-	-	-	-
O=C(NCC(=O)N1CCCC1)c1ccccc1F	-	-	-	-	-
CC(=O)Nc1ccc(NC(=O)COc2ccc(S(=O)(=O)N3CCCC3)cc2)cc1	-	-	-	-	.
CN(C)c1ncnc2c1ncn2C1OC(CO)C(O)C1O (centres undefined)	-	-	.	-	-
COCCNC(=O)/C(C#N)=C/c1ccc2c(c1)OCO2	-	35	-	-	-
Cn1c(N)c(C(=O)Nc2ccccc2F)sc1=S	-	-	-	-	-
Cc1cccc(N2CCN(S(=O)(=O)c3ccc(Cl)nc3)CC2C)c1 (centres undefined)	-	27	.	-	.
CCOC(=O)Cc1csc(NC(=O)CSc2ncnc3c2cnn3-c2ccccc2Cl)n1	-	21.3	.	-	-
O=c1cc(-c2cccc(Br)c2)nc(-c2ccccc2F)o1	-	-	46	-	-
C[C@@H]1CN([C@H](C)CO)C(=O)c2cccc(NS(C)(=O)=O)c2O[C@@H]1CN(C)Cc1ccccc1	.	.	-	.	-
Oc1cc2ccccc2cc1-c1n[nH]c(=S)n1Cc1ccco1	-	21	.	-	-
Cc1cccc(C(=O)NC2CCN(C(=S)NCc3ccco3)CC2)c1	-	-	-	-	-
CN1C(=O)c2cc(NC(=O)c3ccc(F)cc3)ccc2OC[C@@H]2O[C@@H](CC(=O)NC3CCC3)CC[C@H]21	.	.	-	.	-
CC(=O)Nc1nc(NCc2ccccc2Cl)n(-c2ccccc2)n1	-	-	77	-	-
CCN(CC)CCCNC(=O)c1cc(-c2ccc(Cl)cc2)on1	-	-	.	-	.
COc1ccc(/C=C/C(=O)Nc2cccc(F)c2)cc1S(=O)(=O)N1CCOCC1	-	23	-	-	-
O=C(c1ccccc1-c1ccccc1)N1CCCCC1	-	23	-	-	-
CCCCCn1c(SCC(=O)OC)nc2c1c(=O)[nH]c(=O)n2C	-	-	68	-	-
COc1cc(/C=C2/C(=O)CNC2=O)ccc1O	-	-	-	-	.
COc1cccc(CN(C)S(=O)(=O)c2ccc3c(c2)OCCO3)c1	-	18.6	-	-	-
C[C@@H]1CN([C@@H](C)CO)S(=O)(=O)c2ccc(-c3ccc(C#N)cc3)cc2O[C@H]1CN(C)C	.	.	-	.	-
CS(=O)(=O)c1ccc2nc(NC(=O)Nc3ccc(Cl)c(Cl)c3)sc2c1	-	-	260	-	-
O=C(NCc1ccccn1)c1cccc(NS(=O)(=O)c2ccccc2)c1	-	-	-	-	-
SMILES	ABCB6 inh 2	NRP1-CendR mod	INS-1E GSIS act	iPSC survival up	ARNT-TACC3 inh
Cc1cc2oc(=O)cc(CN3CCOCC3)c2c(C)c1Cl	-	-	41	-	-
CCCn1nnnc1SCC(=O)N1C(C)CCCC1C (centres undefined)	-	22	-	-	-
CC(C)OC(=O)c1nn2c(C(F)(F)F)cc(-c3ccc(Br)o3)nc2c1Br	-	-	157.2	-	-
CO[C@H]1O[C@H](CO)[C@@H](OC(=O)Nc2cccc(F)c2)[C@H](OC(=O)Nc2ccccc2)[C@H]1OC(=O)Nc1ccccc1	.	.	.	.	-
O=C(NCC1CC1)c1onc(CSc2nc3ccccc3[nH]2)c1C(=O)NCC1CC1	-	26	-	-	-
CCCOC(=O)Oc1ccc2c(=O)c(Oc3cc(C)cc(C)c3)coc2c1	-	-	-	25	-
CCCNC(=O)C[C@H]1CC[C@@H]2[C@@H](COc3ccc(NC(=O)c4ccc5c(c4)OCO5)cc3C(=O)N2C)O1	.	.	-	.	-
COc1ccc(S(=O)(=O)N(C)c2ccc(C(=O)N3CCCC3)cc2)cc1OC	-	-	42.6	-	-
